Source: PubChem BioAssay AID463173 (ICCB-Longwood Screening Facility, Harvard Medical School, 2010)
Out of some 52,000 compounds screened, about 1,700 (3.3%) were called active. What follows is part of a selection rich in actives, with near analogues and random picks from the rest. Unmarked numbers belong to inactive results. Rule as the data show it: active = survival mostly below about 52% (no sharp cut-off); inactive = mostly above about 56%.

Each molecule was assayed on Wild type (assay: growth inhibition of S. aureus wild type versus tarO mutant, primary screen, teichoic acid synthesis inhibitors, RN4220, OD600 (AID 463173)). Settings: S. aureus RN4220 wild type/DeltatarO growth, OD600, 18 h, hits give low values, screened at 18.75 µg/mL (by protocol).
`CCC(=O)C1=C(c2ccc(C)cc2)N(C(=O)CC)n2c(nnc2C2CCCCC2)S1` was tested, and the survival was 76%.
Work on `CCNc1nc(NC(N)=S)nc(NC(C)(C)C)n1` yielded a survival of 112%.
`Cc1ccc(C2c3[nH]c4ccccc4c3CCN2C(=O)c2ccc(N(C)C)cc2)cc1` (stereo unspecified) showed a survival of 68%.
`Cc1c(Cl)cccc1NC(=O)CCOc1ccccc1` showed a survival of 145%.
`CCOC(=O)CSc1ncnc2sc3c(c12)CCC3` showed a survival of 100%.
`O=C(NCCc1csc2nc(-c3ccc(F)cc3)nn12)c1ccco1` gave a survival of 126%.
With `Cc1ccc(-n2ncc3c(N4CCC(Cc5ccccc5)CC4)ncnc32)cc1` the survival was 70%.
In the case of `O=C(CSc1nc2ccccc2c(=O)n1Cc1ccco1)Nc1ccccc1`, the survival is reported as 106%.
`Cc1ccc2nc(NC(=O)CSc3nccn3Cc3ccc(Cl)cc3)sc2c1` gave a survival of 72%.
With `CCC(C)NC(=O)CSc1nc2n[nH]c(C)c2c(=N)n1-c1cc(Cl)ccc1C` (stereo unspecified) the survival was 72%.
In the case of `CC(C)Oc1ccc(CNC(=O)c2ccc(NC(=O)N3CCSc4ncccc43)cc2)cc1`, the survival is reported as 1% (active).
`COc1ccc(C(CC(=O)Nc2cccc(C)c2C)N2Cc3ccccc3C2=O)cc1` (stereo unspecified) showed a survival of 68%.
`C=CCN(CC=C)C(=S)Nc1ccc2nc(C)c(C)nc2c1` showed a survival of 110%.
`CCCCN(Cc1ccco1)C(=O)c1cc2c(s1)-c1c(C)cccc1OC2` was tested, and the survival was 13% (active).
Work on `N#Cc1c(NC(=O)CN2CCCCC2)sc2c1CCC2` yielded a survival of 109%.
With `COc1ccc(NC(=O)C(Cc2ccccc2)n2cccc2)cc1OC` (stereo unspecified) the survival was 82%.
`CCCCCCC1CC=C(C(=O)O)CC1` (stereo unspecified) showed a survival of 110%.
For `CC1(C)CC2(C=CC(=O)CC2)CCO1` (stereo unspecified), the survival was 96%.
`COc1ccc(Nc2nc(-c3ccccc3)c3cc(Br)ccc3n2)cc1` showed a survival of 37%.
`CCOc1ccc(S(=O)(=O)c2cc3cccc(OCC)c3oc2=O)cc1` showed a survival of 81%.
`Nc1nc2nc(-c3ccccc3)cc(=O)n2[nH]1` gave a survival of 59%.
`Cc1ccc2[nH]c(=O)c3cc(C(=O)N(C)c4ccc(Br)cc4)sc3c2c1` showed a survival of 81%.
`COCCCn1c(SCC(=O)NCc2ccccc2)nc2c(sc3ccccc32)c1=O` was tested, and the survival was 72%.
In the case of `CCOC(=O)c1noc2ncn(CC(=O)Nc3cc(Cl)ccc3OC)c(=O)c12`, the survival is reported as 76%.
With `Cc1ccc(C(=O)CC2(O)C(=O)N(CCc3ccccc3)c3ccc(Cl)cc32)cc1` (stereo unspecified) the survival was 3% (active).
In the case of `O=C(NCC(c1cccnc1)N1CCN(Cc2ccccc2)CC1)C(=O)Nc1cccc(F)c1` (stereo unspecified), the survival is reported as 114%.
For `Cc1ccc(Nc2c(-c3ccsc3)nc3c(C)cccn23)cc1`, the survival was -3% (active).
In the case of `Cc1oc(-c2ccc(Cl)cc2)nc1Cn1c(=O)cc(C)c2c(C)nn(-c3ccccc3)c21`, the survival is reported as 83%.
With `O=C(Nc1ccc(N2C(=O)C=CC2=O)cc1Cl)c1ccco1` the survival was 105%.
`CCCCN(CCCC)CC(O)Cn1cc(/C=C/C(=O)c2ccccc2)c2ccccc21` (stereo unspecified) was tested, and the survival was 18% (active).
For `Cc1nc2c(-c3ccc(F)cc3)c(C)nn2c(C)c1CCC(=O)NCc1ccc(Cl)cc1`, the survival was 91%.
`Cc1ccc(CN(Cc2ccco2)C(=O)COc2ccccc2C)cc1` showed a survival of 83%.
With `CC(C)N(C(=O)CN1CCN(Cc2ccccc2)CC1)C(C)C` the survival was 107%.
`CCc1ccccc1N(CC)C(=O)c1c(C)oc2ncnc(N3CCOCC3)c12` gave a survival of 70%.
`CSc1nnc2c(n1)OC(c1cccc(O)c1Cl)Nc1ccccc1-2` (stereo unspecified) was tested, and the survival was 71%.
`Fc1ccc(C(NCCc2ccc(Cl)cc2)c2nnc(-c3ccccc3)o2)c(Cl)c1` (stereo unspecified) was tested, and the survival was 3% (active).
With `Cc1ccc(OC(=O)c2cc(-c3ccc4c(c3)OCCO4)on2)cc1C` the survival was -7% (active).
`FC(F)(F)c1ccc(-c2noc(-c3ccccc3Br)n2)cc1` was tested, and the survival was 89%.
For `CCOC(=O)c1cc(S(=O)(=O)Nc2ccc(OC)c(Cl)c2)[nH]n1`, the survival was -6% (active).
`FC(F)(F)Sc1ccc2noc(-c3ccccc3)c2c1` showed a survival of 115%.
Work on `COc1ccc(NC(=O)CSc2nc(-c3ccc(OC)cc3)cc(=O)[nH]2)cc1` yielded a survival of 148%.
With `CC(C)(C)OC(=O)N1CCC(c2c(C(=O)N3CCN(c4ncccn4)CC3)cnn2-c2cccc(F)c2)CC1` the survival was 134%.
`CC(C)c1ccc(NS(=O)(=O)c2ccc3[nH]cc(C(=O)NC4CCCCC4)c(=O)c3c2)cc1` gave a survival of 13%.
Work on `O=C(CN1C=NS(=O)(=O)c2ccc(C(F)(F)F)cc21)Nc1cccc(C(F)(F)F)c1` yielded a survival of 76%.
`CC(C)c1ccc(Nc2c(-c3ccccn3)nc3ccccn23)cc1` was tested, and the survival was -21% (active).
`CCc1ccccc1NC(=O)c1cc(S(=O)(=O)N2CCCC2)cn1C` showed a survival of 84%.
`COc1ccc(-c2nc(CSCC(=O)N3CCN(c4cccc(C)c4C)CC3)c(C)o2)cc1OC` showed a survival of 22%.
In the case of `Cc1ccc(NC(=O)Cn2cc(C(=O)C3CCCCC3)c3ccccc32)cc1`, the survival is reported as 87%.
For `O=C(Cn1nc(-c2ccccc2)c2c(c1=O)CCCC2)Nc1ccc(F)c(Cl)c1`, the survival was 44%.
With `COC(=O)c1sccc1S(=O)(=O)N(CC(=O)Nc1cc(F)ccc1F)c1ccc(C)c(C)c1` the survival was 133%.
Molecule `CCCn1c(SCC(O)c2ccccc2)nc2ccccc21` (stereo unspecified) has a survival of 86%.
Molecule `Cc1ccc(NS(=O)(=O)c2cn(C)c(C)n2)c(Br)c1` has a survival of 88%.
For `COCCn1c(CNC(=O)c2ccccc2C)nc2cccnc21`, the survival was 69%.
In the case of `COc1cc(NC(=O)c2sc3nc4n(c(=O)c3c2C)CCCCC4)cc(OC)c1OC`, the survival is reported as 80%.
Molecule `COc1ccccc1C(=O)Nc1sc(Nc2ccccc2)nc1C(N)=O` has a survival of 146%.
Work on `N#Cc1ccc(S(=O)(=O)N2CCC(Oc3cccc(C(F)(F)F)c3)CC2)cc1` yielded a survival of 84%.
Molecule `O=S(=O)(Nc1cccc(-c2ccc(N3CCCCCC3)nn2)c1)c1ccc(F)cc1` has a survival of 55%.
With `N=c1n(CCN2CCCCC2)c2ccccc2n1CC(O)COc1ccc(Cl)cc1Cl` (stereo unspecified) the survival was -3% (active).
`CCC(C)NC(=O)CSc1nc(-c2ccc(F)cc2)cc(C(F)(F)F)n1` (stereo unspecified) showed a survival of 81%.
`COc1ccc(-c2nc(CSc3nnc(C)n4c3cc3oc(C)cc34)c(C)o2)cc1OC` gave a survival of 89%.
With `CCOC(=O)c1cccc(NC(=O)CCc2c(C)nn(-c3ccc(N4CCCCC4)nn3)c2C)c1` the survival was 95%.
`O=C(c1ccc(F)cc1)n1nc(-c2ccc(Cl)cc2)nc1NCc1ccco1` showed a survival of 76%.
Work on `COc1ccc(CNC(=O)c2cc3c(s2)-c2ccccc2OC3)cc1` yielded a survival of 92%.
Molecule `CCCCNC(=O)c1nn(-c2ccc(C)cc2)c(=O)c2c1c1ccccc1n2C` has a survival of 79%.
With `Cc1cccc(/C=N/NC(=O)c2ccccn2)c1O` the survival was 18%.
For `CCC(=O)Nc1ccc(-c2nc3ccc(NC(=O)CC)cc3[nH]2)cc1`, the survival was 113%.
For `Cc1ccc(-c2nnn3c2nc(N2CCC(C)CC2)c2ccccc23)cc1`, the survival was -2% (active).
`Cc1ccc(Sc2c(C)nn(C(=O)c3ccc(Cl)cc3)c2C)cc1` was tested, and the survival was 2% (active).
`CCCN(CCC)CC(O)Cn1cc(/C=C/C(=O)c2ccc(C)cc2)c2ccccc21` (stereo unspecified) was tested, and the survival was -1% (active).
`COc1cccc(-c2nc(CS(=O)CC(=O)N3CCN(c4cccc(C(F)(F)F)c4)CC3)c(C)o2)c1` (stereo unspecified) was tested, and the survival was -2% (active).
For `CC1=C(c2ccc(C)c(C)c2)S(=O)(=O)N=C1N1CCC(C(=O)N2CCC(C(N)=O)CC2)CC1`, the survival was -4% (active).
Molecule `COc1ccc(C(CC(=O)Nc2ccc(C(C)=O)cc2)N2Cc3ccccc3C2=O)cc1` (stereo unspecified) has a survival of 88%.
`COc1ccccc1N1CCN(c2cc(C)nc3nc(-c4ccc(Cl)cc4)nn23)CC1` showed a survival of 78%.
`Cc1ccc(Cl)cc1-n1ncc2c(NCc3ccc(F)cc3)ncnc21` showed a survival of 73%.
In the case of `COc1ccccc1N1CCN(C(c2ccccc2)c2nnc(-c3ccccc3Cl)o2)CC1` (stereo unspecified), the survival is reported as 0% (active).
In the case of `O=C(Nc1nc2c(s1)CCCCCC2)Nc1ccc(F)cc1F`, the survival is reported as -2% (active).
`CCOC(=O)c1ccc(N2C(=O)c3n[nH]c(-c4ccco4)c3C2c2ccc(O)cc2)cc1` (stereo unspecified) showed a survival of 67%.
Work on `Nc1n[nH]c(N)c1N=Nc1ccc(Cl)cc1` yielded a survival of 107%.
With `CCC(Sc1nc(N)cc(=O)[nH]1)C(=O)NC(C)c1ccccc1` (stereo unspecified) the survival was 103%.
Molecule `Cc1ccccc1CSCc1ccc(C(=O)NCCc2ccccc2)o1` has a survival of 77%.
For `CCN(CC)CCN(C(=O)c1ccco1)c1nc2c(C)cccc2s1`, the survival was 98%.
For `COc1ccc(-c2noc(CN(C(=O)c3cc(OC)c(OC)cc3OC)C(C)C)n2)cc1`, the survival was 86%.
`CC1CN(C(=O)CCC(=O)NCc2ccccc2)c2cc(Cl)ccc2O1` (stereo unspecified) gave a survival of 92%.
For `Cc1ccc(CCNC(=O)c2ccc(CSCc3ccc(C)cc3)o2)cc1`, the survival was 65%.
In the case of `COc1ccc(CC(=O)NCCc2csc(-c3ccc(C(F)(F)F)cc3)n2)cc1`, the survival is reported as -6% (active).
`Cc1sc(NC(=O)C2c3ccccc3Oc3ccccc32)c(C(=O)OC(C)C)c1C` was tested, and the survival was 62%.
Work on `O=C(/C=C(/O)c1cccnc1)C(F)(F)F` yielded a survival of 86%.
Molecule `CC(C)c1cc(-c2nc(-c3ccccc3)no2)n[nH]1` has a survival of 71%.
Molecule `COc1ccc(CC(=O)Nc2sc3c(c2C(=O)Nc2cccc(C)c2)CCCCC3)cc1` has a survival of 63%.
`O=C(NCCCO)c1cc2sc3ccccc3c2s1` gave a survival of 103%.
`CN(C)c1ccc(C(CNS(=O)(=O)c2ccccc2)N2CCc3ccccc32)cc1` (stereo unspecified) gave a survival of 80%.
